Laboratory results published in PubChem BioAssay AID624138 (Broad Institute, 2012).
Hit rate of the full screen: of about 17,000 compounds, about 35 (0.2%) were called active.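 How the source made its calls: active means compounds whose four printed spots each show fluorescence over background unusually high for their array block, chance value under 7%; inactive means the rest.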 The list comes from a sample in which actives are over-represented; it also holds similar structures and randomly drawn compounds.

target: Signal transducer and activator of transcription 3 (Homo sapiens) (UniProt P40763); assay: small molecules binding His-tagged STAT3 – biochemical, small molecule microarray, single point, set 2, primary screen (AID 624138); conditions: anti-His fluorescence
Sequence (P40763 whole entry, looked up): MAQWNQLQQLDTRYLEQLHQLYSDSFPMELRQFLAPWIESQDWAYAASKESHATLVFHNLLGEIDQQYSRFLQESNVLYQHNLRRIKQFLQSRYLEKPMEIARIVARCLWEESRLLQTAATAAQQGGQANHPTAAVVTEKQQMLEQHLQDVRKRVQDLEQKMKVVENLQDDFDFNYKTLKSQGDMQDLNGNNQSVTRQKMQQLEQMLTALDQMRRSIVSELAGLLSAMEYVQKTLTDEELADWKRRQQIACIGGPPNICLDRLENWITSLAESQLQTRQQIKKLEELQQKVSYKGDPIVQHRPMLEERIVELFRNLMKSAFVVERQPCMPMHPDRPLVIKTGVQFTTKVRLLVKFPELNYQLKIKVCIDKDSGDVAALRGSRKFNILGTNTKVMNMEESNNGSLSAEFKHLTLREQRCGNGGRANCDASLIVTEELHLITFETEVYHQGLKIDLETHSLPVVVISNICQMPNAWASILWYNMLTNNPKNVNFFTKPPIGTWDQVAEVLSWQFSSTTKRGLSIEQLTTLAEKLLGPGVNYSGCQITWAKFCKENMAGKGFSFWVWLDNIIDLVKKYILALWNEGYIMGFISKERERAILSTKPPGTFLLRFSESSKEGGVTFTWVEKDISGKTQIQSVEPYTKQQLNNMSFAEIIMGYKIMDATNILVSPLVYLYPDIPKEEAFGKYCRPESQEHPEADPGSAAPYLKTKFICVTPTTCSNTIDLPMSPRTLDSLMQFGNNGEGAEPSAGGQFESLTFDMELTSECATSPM

Structure (SMILES)	outcome
Cc1ccc(OC(=O)N(C)C[C@@H]2OCc3cnnn3CCCC(=O)N([C@H](C)CO)C[C@@H]2C)cc1	inactive
COc1ccc2[nH]cc(CCNCc3ccc(Br)cc3)c2c1	inactive
C[C@H]1CCC/C=C/C2C[C@H](O)C[C@H]2[C@H](O)/C=C\C(=O)O1 (stereo not given in full)	inactive
CC(=O)c1c(O)c(C)c(O)c(Cc2c(O)c3c(c(C(=O)/C=C/c4ccccc4)c2O)OC(C)(C)C=C3)c1O	inactive
c1cncc(CNCCc2c[nH]c3ccccc23)c1	active
